Assay results: the supplement of paper PMC4840960
Structures can show the parent of a compound that is named as a salt.

test system: E18 rat cortical neuron-glia co-culture; experiment: fiber score / MBP score (myelination specific beyond OL differentiation) (ratio); higher = more myelination-specific MBP alignment; conditions: 1 µM; treatment time: 8 days (DIV5-DIV13)
How it was run: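 Library compounds were applied at 1 or 5 µM in myelination medium, DIV5 to DIV13, to primary E18 rat cortical co-cultures grown at 20,000 cells/well in 96-well plates. After 4 % paraformaldehyde fixation and MBP/Olig2/DAPI immunostaining, four 10X fields per well in duplicate wells were scored. Each value is continuous MBP fiber length per Olig2+ nucleus divided by thresholded MBP area × intensity per Olig2+ nucleus.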

SMILES | fiber score / MBP score
Clc1cccc(Cl)c1NC1=NCCN1 [Clonidine hydrochloride] | 0.735
Nc1nc(N)c2nc(-c3ccccc3)c(N)nc2n1 [Triamterene] | 1.39
Cn1ccnc1S [Methimazole] | 0.372
O=C(CCCN1CCC(O)(c2ccc(Cl)cc2)CC1)c1ccc(F)cc1 [Haloperidol] | 0.526
CN(C)CCCN1c2ccccc2CCc2ccc(Cl)cc21 [Clomipramine] | 1.05
COC(=O)CCc1ccc(OCC(O)CNC(C)C)cc1 (centres undefined) [Esmolol] | 1.07
COc1ccc(CN2CCN(C(c3ccc(F)cc3)c3ccc(F)cc3)CC2)c(OC)c1OC [Lomerizine] | 1.05
CC(C)(C#N)c1cc(Cn2cncn2)cc(C(C)(C)C#N)c1 [Anastrozole] | 0.803
CC(=O)NS(=O)(=O)c1ccc(N)cc1 [Sulfacetamide] | 0.746
CC(C)NCC(O)c1ccc(O)c(O)c1 (centres undefined) [Isoproterenol] | 0.965
CC(C)[N+]1(C)[C@@H]2CC[C@H]1C[C@@H](OC(=O)C(CO)c1ccccc1)C2 (some centres undefined) [Ipratropium] | 0.783
C[C@@H](c1ncncc1F)[C@](O)(Cn1cncn1)c1ccc(F)cc1F [Voriconazole] | 0.693
c1ccc(-c2ccc(C(c3ccccc3)n3ccnc3)cc2)cc1 (centres undefined) [Bifonazole] | 0.241
COc1ccc([C@@H]2Sc3ccccc3N(CCN(C)C)C(=O)[C@@H]2OC(C)=O)cc1 [Diltiazem] | 0.782
CC1(C)S[C@@H]2[C@H](/N=C/N3CCCCCC3)C(=O)N2[C@H]1C(=O)O [Amdinocillin] | 0.728
CC(C)NCC(O)c1ccc(NS(C)(=O)=O)cc1 (centres undefined) [Sotalol] | 0.726
CC1(C)S[C@@H]2[C@H](NC(=O)COc3ccccc3)C(=O)N2[C@H]1C(=O)O [Penicillin V] | 0.881
CC(C)NCC(O)COc1cccc2ccccc12 (centres undefined) [Propranolol] | 1.55
CC(=O)O[C@@]12CO[C@@H]1C[C@H](O)[C@@]1(C)C(=O)[C@H](O)C3=C(C)[C@@H](OC(=O)[C@H](O)[C@@H](NC(=O)OC(C)(C)C)c4ccccc4)C[C@@](O)([C@@H](OC(=O)c4ccccc4)[C@H]21)C3(C)C [Docetaxel] | 1.59
CC(=O)S[C@@H]1CC2=CC(=O)CC[C@]2(C)[C@H]2CC[C@@]3(C)[C@@H](CC[C@@]34CCC(=O)O4)[C@H]12 [Spironolactone] | 0.765
CC(C)(C)NC[C@H](O)COc1nsnc1N1CCOCC1 [Timolol] | 0.869
COc1ccc(C(=O)NCc2ccc(OCCN(C)C)cc2)cc1OC [Itopride] | 0.63
Nc1nnc(-c2cccc(Cl)c2Cl)c(N)n1 [Lamotrigine] | 0.703
CC(C)/N=c1\cc2n(-c3ccc(Cl)cc3)c3ccccc3nc-2cc1Nc1ccc(Cl)cc1 [Clofazimine] | 0.742
